Compound activity (PubChem BioAssay)
ERa SRC1 inh: ER-alpha (human) coactivator binding inhibition | P03372 | TR-FRET ER-alpha LBD / SRC-1 peptide, estradiol-bound | inhibition, % at 25.6 µM | actives 1.7% (n = 86,000) | AID 629; in the data active means inhibition above about 50%;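 further: 0% = receptor plus peptide control and 100% = peptide only without receptor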
ERb coact inh: blocks coactivator binding to human estrogen receptor beta; Q92731; actives 1.3% (n = 86,000); TR-FRET ER-beta LBD / SRC1-Cy5 peptide binding; receptor agonist-loaded with 1 µM estradiol; inhibition, % at 25.6 µM;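 active means compounds whose percent inhibition of the receptor-coactivator binding signal exceeds about 50% in the single-dose screen, limit read from the data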;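 further: 0% = receptor plus peptide wells without compound and 100% = peptide-only wells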
Target sequence (Q92731 whole entry, looked up, the tested form may be a part): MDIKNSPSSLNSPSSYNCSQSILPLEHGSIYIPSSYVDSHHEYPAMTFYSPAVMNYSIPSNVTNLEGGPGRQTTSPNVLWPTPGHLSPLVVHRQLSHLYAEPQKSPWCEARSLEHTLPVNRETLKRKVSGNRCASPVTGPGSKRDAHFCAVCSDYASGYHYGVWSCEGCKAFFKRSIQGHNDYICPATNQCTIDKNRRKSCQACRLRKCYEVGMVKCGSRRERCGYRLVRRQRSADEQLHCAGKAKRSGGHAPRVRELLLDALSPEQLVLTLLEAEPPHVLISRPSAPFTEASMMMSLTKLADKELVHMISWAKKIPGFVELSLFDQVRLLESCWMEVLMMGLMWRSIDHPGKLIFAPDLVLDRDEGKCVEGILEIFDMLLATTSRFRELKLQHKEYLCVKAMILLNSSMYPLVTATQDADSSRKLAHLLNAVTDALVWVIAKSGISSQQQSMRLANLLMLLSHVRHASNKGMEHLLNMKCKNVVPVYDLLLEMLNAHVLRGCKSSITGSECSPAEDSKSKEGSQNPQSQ
FAK blocker: FAK (human) kinase inhibition; biochemical FAK kinase activity assay; inhibition, %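 (tested at 7 µM)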; actives 0.84% (n = 97,000);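 further: 0% = DMSO and 100% = reference compound high control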
Smad3 FoxH1 inh: inhibitors of human Smad3 transcription factor binding; inhibition, % at 25 µM; P84022; TR-FRET Smad3/Dy647-FoxH1 peptide binding, europium anti-His; actives 0.29% (n = 88,000);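 active means compounds that reduce the energy-transfer binding signal between the protein and its labelled peptide by more than half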;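 further: 0% = Smad3 plus labelled peptide maximal FRET and 100% = peptide-only background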
ERa coact pot: ER-alpha (human) coactivator binding potentiation | P03372 | TR-FRET ERalpha-LBD/SRC-Cy5 coactivator binding, 2 h; 100 = basal binding, no effect | coactivator binding (% of control), % at 25.6 µM | actives 1.3% (n = 86,000) | AID 639; in the data active means activity above about 200%;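 further: binding measured in presence of low estradiol as agonist stimulus; 0% = peptide alone without receptor and 100% = receptor with peptide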
FAK inh conf: confirmation of human focal adhesion kinase (FAK) inhibitors; shares compounds with FAK blocker; FAK kinase biochemical inhibition assay; inhibition, % at 7 µM; actives 28% (n = 750)
Starred values were filed as active, the others as inactive; [ ] = another dose, or the depositor's remark. Shown are actives, neighbours in structure and some others; about 3.3% of the full set was active somewhere. Unless noted, no stated cut-off is given here; in the data, active means inhibition above about 19%; inactive means the rest.

Screening NNC(=O)Cc1cccnc1 returned Smad3 FoxH1 inh 6.5.
`Cc1cc(C)c2nc(SCC(=O)Nc3ccc(S(=O)(=O)N4CCCC4)cc3)c(C)cc2c1` gave ERa SRC1 inh 0.0, ERb coact inh 0.0, FAK blocker -0.1, Smad3 FoxH1 inh 6.7 and ERa coact pot 108.7.
Screening CCOC(=O)c1c(C)[nH]c(C)c1C(=O)CSc1ncccn1 returned FAK blocker 0.9.
For CN1CCN(C(=O)CN(Cc2ccccc2)S(C)(=O)=O)CC1 the results were ERa SRC1 inh 5.8, ERb coact inh 2.8, FAK blocker 1.0, Smad3 FoxH1 inh 1.6 and ERa coact pot 112.8.
Screening Cc1nn(C(=O)c2ccco2)c(C)c1CN1C(=O)c2ccccc2C1=O returned ERa SRC1 inh 27.8, ERb coact inh 8.2, FAK blocker 32.4*, Smad3 FoxH1 inh 1.2, ERa coact pot 200.3*[fluorescence artefact?] and FAK inh conf 7.8.
For COc1cc(C(=O)Nc2nc3ccc4nc(C)sc4c3s2)cc(OC)c1OC the results were ERa SRC1 inh 27.4, ERb coact inh 28.2, FAK blocker -2.2, Smad3 FoxH1 inh -4.0 and ERa coact pot 145.0.
Screening Cc1ncc(CO)c(CN)c1O returned Smad3 FoxH1 inh 11.9.
O=C1c2ccccc2C(=O)C1c1ccnc2ccccc12 was read as ERa SRC1 inh 15.2, ERb coact inh 31.3, FAK blocker 50.8*, Smad3 FoxH1 inh 33.0, ERa coact pot 241.8* and FAK inh conf 33.8*.
For N[C@H](C(=O)O)[C@H](N)C(=O)O the results were Smad3 FoxH1 inh 10.2.
For COc1cccc(-c2nc(-c3ccccn3)no2)c1 the results were ERa SRC1 inh 6.8, ERb coact inh -2.1, FAK blocker 98.3*, Smad3 FoxH1 inh 4.2, ERa coact pot 96.8 and FAK inh conf -2.1.
For Cc1cccc(NC(=O)C2CCCN(S(=O)(=O)c3cccc4nsnc34)C2)c1 (stereo not given) the results were ERa SRC1 inh 23.3, ERb coact inh 51.0*[fluorescence artefact?], FAK blocker 94.1*, Smad3 FoxH1 inh -5.5, ERa coact pot 230.0*[fluorescence artefact?] and FAK inh conf -1.4.
`Cc1ccc(-c2csc3ncnc(OCC(=O)NC(=O)NCc4ccco4)c23)cc1` gave ERa SRC1 inh 56.4*[fluorescence artefact?], ERb coact inh 37.8, Smad3 FoxH1 inh 9.7 and ERa coact pot 68.5.
COc1cccc2sc(=NC(=O)c3ccc(S(=O)(=O)N4CCOCC4)cc3)n(C)c12 was read as ERa SRC1 inh 6.1, ERb coact inh 10.8, Smad3 FoxH1 inh 16.4 and ERa coact pot 161.1.
Screening Brc1cccc(-c2nc(-c3ccncc3)no2)c1 returned ERa SRC1 inh 2.3, ERb coact inh 6.3, Smad3 FoxH1 inh -22.2 and ERa coact pot 84.2.
`O=C(Nc1cccc(F)c1)c1ccc2c(c1)OCO2` gave ERa SRC1 inh 1.1, ERb coact inh 5.8, FAK blocker -1.5, Smad3 FoxH1 inh 8.3 and ERa coact pot 109.1.
`CCOc1ccc(Cn2nnc(C(=O)Nc3cc(C)cc(C)c3)c2N)cc1` gave ERa SRC1 inh 0.1, ERb coact inh -2.1, FAK blocker 3.3, Smad3 FoxH1 inh 8.2 and ERa coact pot 152.7.
Screening COc1ccc(-c2cc(C(F)(F)F)n3ncc(C(=O)NCc4ccco4)c3n2)cc1 returned ERa SRC1 inh 59.2*, ERb coact inh 50.1*[fluorescence artefact?], FAK blocker 1.4, Smad3 FoxH1 inh 5.7 and ERa coact pot 159.5.
For COc1ccc(CNC(=O)c2nnn(Cc3ccc(OC)cc3)c2N)cc1 the results were ERa SRC1 inh 6.9, ERb coact inh -13.7, FAK blocker 1.8, Smad3 FoxH1 inh 4.0 and ERa coact pot 208.4*.
COc1cc(OC)cc(-c2nnc(Nc3nc4c(F)cccc4s3)o2)c1 was read as ERa SRC1 inh 34.1, ERb coact inh 32.8, FAK blocker 36.0*, Smad3 FoxH1 inh -3.5, ERa coact pot 435.6*[fluorescence artefact?] and FAK inh conf 10.1.
Screening CCOC(=O)c1ccc(NC(=O)CSc2nc(NC(=O)c3ccccc3)c3c(C)c(C)oc3n2)cc1 returned ERa SRC1 inh -6.7, ERb coact inh -13.6, FAK blocker 27.2*, Smad3 FoxH1 inh -9.1, ERa coact pot 86.5 and FAK inh conf 7.4.
For CN(C(=O)COC(=O)c1ccc(Cl)cc1N)C1CCS(=O)(=O)C1 (stereo not given) the results were FAK blocker -0.3.
Screening O=C(N/N=C1/C(=O)c2cccc3cccc1c23)c1ccc(Cl)cc1 returned FAK blocker 92.2* and FAK inh conf 87.0*.
For NS(=O)(=O)c1ccc(NS(=O)(=O)c2ccc(NC(=O)c3ccc(-c4ccccc4)cc3)cc2)cc1 the results were FAK blocker 29.6* and FAK inh conf 14.2.
Cc1cc(NC(=O)C(C)C)ncc1NC(=O)Cc1ccccc1 was read as ERa SRC1 inh -30.6, ERb coact inh -36.0, FAK blocker 3.5, Smad3 FoxH1 inh 11.8 and ERa coact pot 123.2.
For Cc1ccc2c(CC(=O)OCc3cc(=O)n4c(n3)sc3ccccc34)coc2c1 the results were FAK blocker 22.6* and FAK inh conf -0.5.
`Cc1ccc(C)c(C(=N)c2ccccc2Cc2ccccc2)c1` gave Smad3 FoxH1 inh 2.8.
CCC(=O)N1CCCn2c1nc1ccccc12 was read as ERa SRC1 inh -4.2, ERb coact inh -4.8, FAK blocker 1.6, Smad3 FoxH1 inh 9.2 and ERa coact pot 85.4.
Screening Nc1ncnc2c1ncn2CCCCC(=O)O returned Smad3 FoxH1 inh 15.8.
`NCCc1nc(-c2nc(C(=O)O)cs2)cs1` gave Smad3 FoxH1 inh -6.2.
`CCN(CC(=O)NC1CCCC1)S(=O)(=O)c1ccc(C)cc1` gave ERa SRC1 inh 94.9*[fluorescence artefact?], ERb coact inh 1.3, FAK blocker 1.8, Smad3 FoxH1 inh 8.2 and ERa coact pot 119.5.
Screening O=c1c2ccccc2nc2sc3ccccc3n12 returned FAK blocker 19.9*.
Screening COCC(=O)Nc1ccccc1C(=O)Nc1ccc(OC)cc1 returned ERa SRC1 inh -2.8, ERb coact inh 0.3, FAK blocker -1.0, Smad3 FoxH1 inh -1.0 and ERa coact pot 140.7.
Screening CS(=O)(=O)N(CC(=O)N1CCOCC1)Cc1ccccc1 returned ERa SRC1 inh -3.7, ERb coact inh 37.8, FAK blocker 34.5*, Smad3 FoxH1 inh 7.8, ERa coact pot 102.5 and FAK inh conf 0.7.
O=C(O)[C@@H](Cc1c[nH]c2ccccc12)C(=O)NO was read as Smad3 FoxH1 inh 5.5.
CCCSc1nc2c(cnn2-c2ccc(C)cc2)c(=O)[nH]1 was read as ERa SRC1 inh 5.9, ERb coact inh 37.1, FAK blocker 22.7*, Smad3 FoxH1 inh 17.1, ERa coact pot 297.5*[fluorescence artefact?] and FAK inh conf 9.4.
